Shown is part of a subset that was picked to be rich in hits.
LmPK inhibitor = inhibitors of Leishmania mexicana pyruvate kinase; Q27686; purified LmPK, Kinase-Glo ATP luminescence, 1 h; Potency, µM (series often up to 57.5 µM), for inactives: at the top dose activity change, negative = inhibition, hits mostly inhibitors; 290,000 tested, 0.37% active; also: potency is read from the fitted curve at half-maximal effect; % is scaled to controls: 0 for no effect and ±100 for the full control effect
Target sequence (Q27686 whole entry, looked up): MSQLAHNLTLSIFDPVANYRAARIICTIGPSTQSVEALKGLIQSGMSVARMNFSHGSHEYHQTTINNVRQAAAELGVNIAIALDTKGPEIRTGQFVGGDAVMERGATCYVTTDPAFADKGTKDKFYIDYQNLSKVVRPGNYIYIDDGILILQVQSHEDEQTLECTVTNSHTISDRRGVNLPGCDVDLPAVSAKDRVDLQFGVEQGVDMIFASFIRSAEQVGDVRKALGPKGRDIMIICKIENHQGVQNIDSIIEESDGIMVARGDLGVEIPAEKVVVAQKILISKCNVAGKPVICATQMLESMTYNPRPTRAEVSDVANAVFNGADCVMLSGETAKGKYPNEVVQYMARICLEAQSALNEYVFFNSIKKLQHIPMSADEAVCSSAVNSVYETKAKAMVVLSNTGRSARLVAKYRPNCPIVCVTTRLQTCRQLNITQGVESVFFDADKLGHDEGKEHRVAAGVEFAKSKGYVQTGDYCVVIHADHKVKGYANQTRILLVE
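Purified LmPK (0.1 nM) converted ADP (0.1 mM) to ATP with PEP (0.5 mM) in imidazole buffer pH 7.2 with KCl and MgCl2, 1 h at room temperature. ATP was read by Kinase-Glo luminescence; data normalized to uninhibited and no-enzyme controls.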
CHX counter = counter-screen hit for Shiga toxin inhibitors, cycloheximide; 300,000 tested, 12% active; max response, %; AID 2314; cell reporter, cycloheximide protein synthesis inhibition counterscreen; in the data active = max response mostly above about 13%, no sharp cut-off; inactive = mostly below about 14%; also: read at 38.3 µM for the half of the compounds with a filed dose; 0% is about no effect
NS1 inh = influenza NS1 inhibition | Potency, µM (series often up to 46.1 µM), for inactives: top-dose activity, positive = more growth | 270,000 tested, 0.4% active | AID 2326; calls by dose curve; also: potency is read from the fitted curve at half-maximal effect; actives are rising curves; nearly all actives have a fitted effect of over 50% in size
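Compounds were scored for reversing the slow growth caused by influenza A NS1 in S. cerevisiae, measured by optical density at 600 nm. Assay medium contained 2% galactose at pH 6.0; NS1-free yeast of the same strain were the positive control.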
SARS PLpro yeast = SARS-CoV PLP inhibition in yeast. S. cerevisiae expressing SARS-CoV PLpro, growth rescue. Potency, µM (titrated, usually from 32.9 µM), inactives show at the top dose activity, positive = growth rescue, hits mostly activators. 330,000 tested, 0.19% active; calls by dose curve; also: potency is read from the fitted curve at half-maximal effect; 0% is about no effect; nearly all actives have a fitted effect of over 55% in size
TbPYK inhibitor = inhibitors of Trypanosoma brucei pyruvate kinase. TbPYK enzyme, Kinase-Glo Plus ATP luminescence, 45 min. 410,000 tested, 0.12% active. Potency, µM (highest dose often 76.8 µM), for the others: at the top dose activity, negative = inhibition, hits mostly inhibitors. Q57TT1; also: potency is read from the fitted curve at half-maximal effect; % is scaled to controls: 0 for no effect and ±100 for the full control effect; nearly all actives have a fitted effect of over 50% in size
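Screened from lowest to highest concentration, compounds were pinned into TbPYK/substrate mixtures, and ADP (130 uM final) was added. Plates sat at room temperature for 45 min prior to Kinase-Glo Plus detection by luminescence.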
Shiga inhibitor = inhibitors of Shiga toxin in Vero cells. 290,000 tested, 9.2% active. Vero cells, Shiga toxin protein synthesis inhibition reporter. inhibition, % at 38.7 µM. AID 2315; in the data active = inhibition mostly above about 28%, no sharp cut-off; inactive = mostly below about 43%; also: 0% is about no effect
The depositor's hits bear a star; ? = inconclusive; . = not tested or not shown; + = active, no number; [ ] = remark or other dose. Unless noted, calls follow the shape of the dose curve; as a rule, active = well fitted curve in the direction sought with a large enough effect; inconclusive = small, poorly fitted or top-dose-only effect, or another doubt; inactive = no such curve, though single readings can be large; an effect the other way counts as inactive or inconclusive.

SMILES | LmPK inhibitor | CHX counter | NS1 inh | SARS PLpro yeast | TbPYK inhibitor | Shiga inhibitor
CCCN1CCC(=O)N(CCSc2ccccc2)CC1 | 0.7% | 40.3* | 12.9% | 7.2% | -13.4% | 44.4*
O=C(c1cnn2c(C(F)(F)F)cc(-c3ccccc3)nc12)N1CCCc2ccccc21 | 1.9% | 2.3 | -1.7% | -2.5% | -1.9% | -2.1
C/C(=N\NC(=O)c1nn(C)cc1Br)c1cccc(NC(=O)C(C)(C)C)c1 | -0.5% | 32.0* | 4.3% | 4.7% | 1.8% | 97.9*
CCCS(=O)(=O)N1CCc2ccc(NC(=O)c3ccccc3Cl)cc2C1 | 4.4% | 10.4 | -6.1% | -1.2% | -5.6% | .
Cc1ccc(NCc2ccccc2F)cc1 | -4.7% | 9.1 | -13.9% | -0.3% | -3.4% | 28.6*
O=C(Nc1nc2c(s1)CN(Cc1ccccc1)CC2)C1CCCC1 | 2.9% | 22.7* | . | -1.2% | -5.6% | 28.5
O=C(Cc1ccc(Cl)cc1)Nc1ccc(NC(=O)c2ccccc2)cc1 | 4.4% | 3.7 | 6.9% | 4.6% | 1.8% | 14.0
CCN(CC)S(=O)(=O)c1ccc2c(c1)N(CC(=O)N1CCN(c3cccc(OC)c3)CC1)C(=O)CO2 | . | . | . | . | 5.5% | .
Cc1ccc(NC(=O)CCSc2ccccn2)cc1 | 0.4% | 58.8* | -6.5% | 5.0% | -1.1% | +
S=C(NCc1ccc(Cl)c(Cl)c1)Nc1ccc2c(c1)OCO2 | -0.3% | -2.0 | -24.9% | -46.8% | -2.0% | -10.1
O=C(Nc1cc(-c2ccc(F)c(F)c2)no1)c1ccccc1F | . | . | . | . | -5.1% | .
c1ccc(COC2CCCN(Cc3nc(-c4cccs4)no3)C2)nc1 (centres undefined) | -1.4% | 4.9 | 3.6% | 0.2% | -4.4% | 17.8
CCOC(=O)Cc1csc(NC(=O)COc2ccc(C)cc2)n1 | 3.5% | 9.6 | -4.2% | -3.7% | -13.3% | 11.4
CC(C)CN(C(=O)COC(=O)CSc1ccc([N+](=O)[O-])cc1)C1CCS(=O)(=O)C1 (centres undefined) | . | . | . | 0.1% | -14.0% | .
O=C(Nc1ccc2c(c1)[C@H]1C[C@@H](CC(=O)N3CCOCC3)O[C@@H](CO)[C@H]1O2)C1CCOCC1 | . | . | . | . | 4.9% | .
COc1ccc(/C=C2\C(=O)NCC(=O)N2C)cc1 | -1.4% | -2.8 | 2.7% | 0.4% | -8.0% | -4.7
COc1ccc(C(C)(O)c2nc(-c3ccc4c(c3)OCO4)cs2)cc1 (centres undefined) | . | . | . | . | 0.7% | .
CC(=O)c1ccc(-n2ccnc2)cc1 | -0.5% | 8.5 | 2.4% | -1.0% | 4.4% | 16.7
COc1cccc2cc(-c3nnc(-c4ccccc4)o3)c(=O)oc12 | -20.4% | 38.7* | 1.5% | -0.3% | -12.4% | 86.7*
N#CCN(N=Nc1ccccc1)c1ccccc1 | 2.8% | 37.7* | -5.0% | 6.7% | -5.0% | 70.9*
O=C(C[C@@H]1C/C=C\CCCC(=O)OC[C@@H]2CCCN2C1=O)N[C@H](CO)Cc1ccccc1 | . | . | . | -11.5% | 1.0% | .
O=C(c1cc(-c2cccc(Cl)c2)on1)N1CCCCCC1 | -1.6% | 26.6* | -22.6% | 0.1% | -1.0% | 116.5*
CCn1cnc2cc(NCc3ccc(N(C)C)cc3)ccc21 | -1.8% | 52.3* | . | 1.5% | -11.9% | 153.6*
O=C(N/N=C\CCc1ccccc1)c1ccco1 | 1.8% | 38.0* | 21.6% | 1.6% | -8.6% | 50.2*
CC(C)c1cc(C(C)C)c(S(=O)(=O)Nc2cccc3cccnc23)c(C(C)C)c1 | . | 3.8 | . | . | . | 2.4
SMILES | LmPK inhibitor | CHX counter | NS1 inh | SARS PLpro yeast | TbPYK inhibitor | Shiga inhibitor
Cc1occc1-c1nnc(SCC(=O)c2ccc(F)cc2)n1Cc1ccco1 | 1.1% | 12.5* | -2.2% | 1.0% | -17.8% | 14.3
O=[N+]([O-])c1ccc(O)c(-c2nn[nH]n2)c1 | -12.6% | 37.4* | 0.2% | 9.0% | ? | 53.1*
Cc1c(Br)c(C(=O)N2CCc3ccccc32)nn1C | -23.2% | 91.4* | -0.6% | 5.0% | -8.8% | 61.6*
Cc1nc(COc2ccc(C(=O)NCc3ccccc3CN3CCCCC3)cc2)cs1 | . | . | . | 1.7% | -6.5% | .
O=[N+]([O-])c1cccc(/C=C/c2ccncc2)c1 | -1.0% | 21.6* | -6.0% | -5.6% | -0.7% | 36.6
COC(=O)[C@]1(Cc2ccccc2)N[C@H](CN(C)C(=O)c2ccccc2)[C@@H]2C(=O)N(Cc3ccccc3)C(=O)[C@@H]21 | . | . | . | -3.6% | 0.0% | .
COc1ccc(/C=C2\SC(=O)N(CCNC(=O)CCS(=O)(=O)c3ccc(C)cc3)C2=O)cc1 | -3.5% | 70.3* | 13.9% | -29.1% | -19.1% | 110.4*
O=[N+]([O-])c1cc2oc3c(c2c(C=NCc2ccncc2)c1O)CCCC3 | 14.1µM* | -2.7 | -30.7% | . | ? | -9.7
O=C(Nc1cccc(C(F)(F)F)c1)c1ccc(F)c(S(=O)(=O)N2CCc3ccccc3C2)c1 | . | . | . | . | 9.4% | .
COC(=O)NCC(C)OC(=O)Nc1ccc(Cl)cc1 (centres undefined) | 9.4% | 11.0 | 2.4% | -0.5% | 1.7% | 54.9*
COc1cccc(-c2nnn(CCC(=O)O)n2)c1 | ? | -1.6 | -4.8% | 1.0% | 7.2% | -6.2
O=C(CSc1ncccn1)NC(=O)Nc1ccc2c(c1)OCCO2 | -5.5% | 34.6* | 3.6% | -0.5% | -1.3% | 46.0*
c1ccc(-c2cn3nc(-c4ccccc4)sc3n2)cc1 | . | . | . | . | -3.8% | .
COc1ccc(NS(=O)(=O)c2cccc(C(=O)NNC(=O)c3ccc(=O)[nH]c3)c2)cc1 | . | . | . | 0.0% | 4.4% | .
Cc1nn(CCOc2ccccc2)c(=O)n1-c1c(F)cccc1F | -2.4% | 51.8* | 4.5% | -2.3% | -9.3% | 32.5*
Cc1ccc(-c2nnnn2-c2ccccc2C(=O)O)cc1 | . | . | . | . | 2.1% | .
COc1ccc(-c2nnc(SCC#N)o2)cc1 | -2.1% | 14.6* | -4.7% | -6.1% | 1.9% | 37.2
Cc1ccc(Nc2nc(CSc3nnc(-c4cccs4)o3)cs2)cc1 | 2.6% | 47.5* | -4.4% | -12.6% | 0.1% | 74.2*
CC(=O)Nc1ccc(-c2cc(N)n(-c3ccccc3)n2)cc1 | 15.8µM* | 63.8* | 24.8% | -1.8% | -26.8% | 69.2*
NC(=O)CN1CCN(c2nc(-c3ccc(F)cc3)cs2)CC1 | 2.6% | 2.3 | 7.1% | -8.8% | 4.0% | 15.6
Cc1cc(C(=O)N2CCCC2(C)C(=O)NCC(C)C)nn1C(C)(C)C (centres undefined) | . | . | . | . | 3.3% | .
O=c1[nH]nc(SCCS(=O)(=O)c2ccc(F)cc2)n1-c1ccccc1 | 4.2% | 12.2* | 3.6% | 0.4% | 3.1% | -10.6
CC(C)(C)c1cc2nc(NCCOc3ccccc3)ccn2n1 | . | . | . | . | -12.9% | .
O=C(NC12CC3CC(CC(C3)C1)C2)N1CCN(C(=O)C2CCCO2)CC1 (centres undefined) | 4.7% | 11.2* | -1.6% | 7.6% | 0.0% | -10.0
O=[N+]([O-])c1ccc(CN2[C@H](COCc3ccccc3)[C@@H](N3CCCC3)CS2(=O)=O)cc1 | . | . | . | . | -1.2% | .
Cc1ccc2c(=O)cc(C(=O)Nc3ccc(S(=O)(=O)N4CCC(C)CC4)cc3)oc2c1C | . | . | . | . | 0.3% | .
